# Laboratory results reported in PubChem BioAssay.
# Activity calls are given as the source filed them. Unless noted, the rule behind the calls is not given here.
# Assays:
# [1] = compound effects on lung adenocarcinoma cell viability – A549, calcein-AM fluorescence, 48 h, basal, profiling panel (AID 1162); details: higher = more signal; note: test concentration not given here
# [2] = compound effects on differentiated 3T3-L1 adipocyte viability – cell-based, 3T3-L1 adipocytes, calcein-AM fluorescence, 48 h, basal, profiling panel (AID 1163); details: 3T3-L1 adipocytes viability, higher = more signal; note: test concentration not given here
# [3] = compound effects on hepatocellular carcinoma cell viability – HepG2, calcein-AM fluorescence, 48 h, basal, profiling panel (AID 1164); details: higher = more signal; note: test concentration not given here
# [4] = compound effects on multiple myeloma cell viability – MM1S, calcein-AM fluorescence, 48 h, basal, profiling panel (AID 1165); details: higher = more signal;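 note: viability of MM1S multiple myeloma cells under basal unstimulated conditions; test concentration not given here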
# [5] = calcein-AM signal in unstimulated myeloma cells – cell-based, calcein-AM fluorescence, 48 h, PK04 Diversity Set, profiling panel (AID 1166); details: RPMI8226 myeloma viability, higher = more signal;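 note: cells grown under basal conditions without added stimulus; test concentration not given here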
# [6] = JC-1 mitochondrial signal, unstimulated HepG2 cells – cell-based, JC-1 fluorescence, 24 h, 100 nL compound, profiling panel (AID 1167); details: HepG2 mitochondrial potential, higher = more signal; note: test concentration not given here
# [7] = JC-1 mitochondrial signal, unstimulated adipocytes – cell-based, JC-1 fluorescence, 3T3-L1 adipocytes, 24 h, 100 nL compound, profiling panel (AID 1168); details: JC-1 mitochondrial fluorescence, higher = more signal, called active from +8 up or from −8 down; note: test concentration not given here
# [8] = JC-1 mitochondrial signal, unstimulated myeloma cells – cell-based, JC-1 fluorescence, RPMI8226, 24 h, 100 nL compound, profiling panel (AID 1169); details: JC-1 mitochondrial potential fluorescence, higher = more signal; note: test concentration not given here
# [9] = JC-1 mitochondrial signal, unstimulated MM1S myeloma – cell-based, JC-1 fluorescence, 24 h, 100 nL compound, profiling panel (AID 1170); details: MM1S mitochondrial potential, higher = more signal; note: test concentration not given here
# [10] = resazurin metabolic signal in A549 cells – cell-based, resazurin fluorescence, 24 h, PK04 Diversity Set, profiling panel (AID 1171); details: A549 viability, higher = more signal, called active from +8 up or from −8 down; note: test concentration not given here
# [11] = resazurin metabolic signal in HepG2 cells – cell-based, resazurin fluorescence, 24 h, PK04 Diversity Set, profiling panel (AID 1172); details: HepG2 viability, higher = more signal; note: test concentration not given here
# [12] = budding yeast growth changes without added modifier – OD600, strain BY4716, 24 h, basal condition, primary screen (AID 1173); details: S. cerevisiae BY4716 growth, OD600, 24 h; higher = more signal, called active from +8 up or from −8 down
# [13] = viability profiling in MM1S myeloma cells – cell-based, resazurin fluorescence, basal, 24 h, PK04 Diversity Set, profiling panel (AID 1174); details: higher = more signal, called active from +8 up or from −8 down; note: test concentration not given here
# [14] = target: Dihydroorotate dehydrogenase (quinone), mitochondrial (Plasmodium falciparum (isolate 3D7)) (UniProt Q08210); experiment: inhibition of P. falciparum DHODH – biochemical, C-terminal His tag, absorbance 600 nm, primary screen (AID 1175); details: PfDHODH enzyme, DCIP absorbance 600 nm; higher = more signal, called active from +8 up or from −8 down;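 note: recombinant parasite enzyme with a five histidine tag at its C terminus; test concentration not given here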
# Dihydroorotate dehydrogenase (quinone), mitochondrial (Plasmodium falciparum (isolate 3D7)), sequence (Q08210 whole entry, looked up): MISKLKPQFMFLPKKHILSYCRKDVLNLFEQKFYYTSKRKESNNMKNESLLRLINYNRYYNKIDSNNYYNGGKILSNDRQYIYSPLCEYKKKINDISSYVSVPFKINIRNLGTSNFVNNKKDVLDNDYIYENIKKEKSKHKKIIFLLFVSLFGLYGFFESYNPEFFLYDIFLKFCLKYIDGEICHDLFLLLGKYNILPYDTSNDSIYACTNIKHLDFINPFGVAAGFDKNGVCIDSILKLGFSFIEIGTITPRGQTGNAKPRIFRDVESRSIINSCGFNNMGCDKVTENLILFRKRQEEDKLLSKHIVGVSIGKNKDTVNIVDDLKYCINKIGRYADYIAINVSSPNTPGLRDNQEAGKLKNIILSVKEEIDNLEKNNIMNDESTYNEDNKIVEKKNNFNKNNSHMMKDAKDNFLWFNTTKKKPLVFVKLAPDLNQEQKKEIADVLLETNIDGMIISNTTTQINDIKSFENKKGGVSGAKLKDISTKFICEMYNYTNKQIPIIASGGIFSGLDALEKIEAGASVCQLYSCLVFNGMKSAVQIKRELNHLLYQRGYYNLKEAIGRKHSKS
# [15] = inhibition of PAO1 biofilm formation – strain PAO1, LB-PBS medium, absorbance 600 nm, primary screen (AID 1176); note: test concentration not given here; details: P. aeruginosa PAO1 growth/biofilm, A600, 12 h; higher = more signal
# [16] = growth modulation of vineyard yeast isolate – strain RM11-1a, OD600, basal, 24 h, primary screen (AID 1177);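 note: cultures grown under basal conditions with no added stressor; test concentration not given here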; details: S. cerevisiae RM11-1a growth, OD600, 24 h; higher = more signal, called active from +8 up or from −8 down
# [17] = growth of efflux-deficient E. coli DRC39 – strain DRC39, OD650, 24 h, E. coli filamentation inducers, primary screen (AID 1178);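 note: growth measured as culture turbidity by optical density at 650 nm; test concentration not given here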; details: E. coli DRC39 acrAB, higher = more signal, called active from +8 up or from −8 down
# [18] = growth of efflux-deficient E. coli DRC39 – strain DRC39, OD650, 48 h, E. coli filamentation inducers, primary screen (AID 1179);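 note: screen aims at cell division blockers that make cells filament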; details: E. coli DRC39 delta-acrAB growth, higher = more signal, called active from +8 up or from −8 down
# [19] = viability profiling in RPMI8226 myeloma cells – cell-based, resazurin fluorescence, basal, 24 h, PK04 Diversity Set, profiling panel (AID 1180); details: higher = more signal;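 note: RPMI8826 multiple myeloma cell line at 5000 cells per well; test concentration not given here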
# [20] = target: E3 ubiquitin-protein ligase XIAP (Homo sapiens) (UniProt P98170); experiment: small molecules binding XIAP protein – biophysical, small-molecule microarray, fluorescence 635 nm, primary screen (AID 1181); details: higher = more signal;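 note: score merges 667 nm emission and signal to noise over triplicate slides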
# E3 ubiquitin-protein ligase XIAP (Homo sapiens), sequence (P98170 whole entry, looked up): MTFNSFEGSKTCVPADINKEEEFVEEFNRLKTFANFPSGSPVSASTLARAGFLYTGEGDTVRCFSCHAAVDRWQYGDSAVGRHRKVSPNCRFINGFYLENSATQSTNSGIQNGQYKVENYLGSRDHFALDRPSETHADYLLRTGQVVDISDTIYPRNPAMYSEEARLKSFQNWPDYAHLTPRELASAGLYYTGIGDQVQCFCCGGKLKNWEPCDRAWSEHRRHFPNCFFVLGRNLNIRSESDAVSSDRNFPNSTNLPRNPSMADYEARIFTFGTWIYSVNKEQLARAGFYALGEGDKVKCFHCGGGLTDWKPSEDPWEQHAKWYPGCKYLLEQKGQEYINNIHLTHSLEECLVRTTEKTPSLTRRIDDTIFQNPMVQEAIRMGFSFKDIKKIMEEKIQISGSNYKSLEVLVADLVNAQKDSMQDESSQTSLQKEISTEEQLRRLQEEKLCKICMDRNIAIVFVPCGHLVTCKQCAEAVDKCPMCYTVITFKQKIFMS
Structure (SMILES),z-score [1],z-score [2],z-score [3],z-score [4],z-score [5],z-score [6],z-score [7],z-score [8],z-score [9],z-score [10],z-score [11],z-score [12],z-score [13],composite z-score [14],z-score [15],z-score [16],z-score [17],z-score [18],z-score [19],composite z-score [20]
COC(=O)CC=C[C@@H](C)[C@@H](C=NO[C@@H]1O[C@H](COC(C)=O)[C@@H](OC(C)=O)[C@H](OC(C)=O)[C@H]1OC(C)=O)NS(=O)(=O)c1ccc(C)cc1,-0.4,-0.387,-0.416,0.27,-1.81,-0.365,-1.39 (inactive),-0.736,0.049,-0.251 (inactive),0.22,0.653 (inactive),-1.04 (inactive),-0.069 (inactive),0.298 (inactive),-0.186 (inactive),-1.8 (inactive),-0.57 (inactive),-0.437,-0.177
CC(C)=CCCC(C)=CCON=C1C[C@@H](O)[C@@H](O)[C@@H]2[C@@H]3C(=O)N(c4ccc(F)cc4F)C(=O)[C@@H]3CC[C@H]12,-1.39,0.719,0.0201,-3.06,0.579,-2.26,0.866 (inactive),-0.786,-1.55,0.619 (inactive),0.844,-2.97 (inactive),0.257 (inactive),-1.42 (inactive),0.671 (inactive),-0.777 (inactive),0.375 (inactive),0.438 (inactive),1.32,-0.0939
CC(C)(C)N1C(=O)[C@H]2[C@H]3[C@H](O)[C@H](O)CC(=NOCc4ccccc4)[C@H]3CC[C@H]2C1=O,0.156,-0.503,-1.11,0.166,-0.946,-0.736,0.536 (inactive),-0.492,0.0361,0.727 (inactive),-0.211,-0.565 (inactive),0.0488 (inactive),-0.192 (inactive),-0.237 (inactive),-0.786 (inactive),0.184 (inactive),0.332 (inactive),0.237,-0.102
CC(C)CON=C1C[C@@H](O)[C@@H](O)[C@@H]2[C@@H]3C(=O)N(C4CCCCC4)C(=O)[C@@H]3CC[C@@H]12,-0.162,0.617,-0.323,-0.34,-0.271,-1.21,-0.49 (inactive),-0.0174,0.268,-0.048 (inactive),-0.577,-4.72 (inactive),0.119 (inactive),-0.508 (inactive),-0.294 (inactive),0.523 (inactive),-0.3 (inactive),-1.17 (inactive),-0.0596,0.0159
CC(CCN1CCc2nc(-c3ccccc3)c(-c3ccccc3)cc2C1)=NOC[C@@H](O)COCc1ccco1,1.53,-0.0838,2.01,-0.293,0.465,1.65,-0.278 (inactive),1.09,-0.174,-0.684 (inactive),-1.2,-2 (inactive),-1.88 (inactive),-0.727 (inactive),-0.0417 (inactive),0.358 (inactive),0.943 (inactive),1.14 (inactive),-1.31,0.239
